# High-throughput results deposited in PubChem by National Center for Advancing Translational Sciences (NCATS).
# HCMV antiviral: qHTS Assay for inhibitors of the human cytomegalovirus (HCMV); activity change, negative = inhibition, % at 57.5 µM; 410,000 tested, 4.5% active; HFF cells, HCMV-luciferase reporter, 72 h; hits give low values; in the data active = activity change below about -60%; inconclusive = no clear call, values can overlap the other calls; inactive = above about -39%
#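 Steps: HFFs plated, 16 h 37C; compounds added; HCMV-luciferase added to MOI 1 PFU/cell; 72 h 37C; OneGlo reagent, 5 min room temperature; luminescence read, normalized to controls.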
# RE007 growth inh: qHTS Assay for Inhibitors of the HIV-1 protein Vpr. 360,000 tested, 0.21% active. Potency, µM (highest dose often 92.2 µM), for inactives: at the top dose activity change, negative = less growth, usual class: inhibitors. S. pombe RE007 Vpr strain, BacTiter-Glo ATP luminescence, 24 h. AID 651644, 2012; active = well fitted falling curve with a large enough effect; inconclusive = small, poorly fitted or top-dose-only effect; inactive = no such curve, though single readings can be large or run the other way; note: potency is the fitted concentration of half-maximal effect; nearly all actives have a fitted effect of over 50% in size
#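 Fission yeast RE007 carrying one integrated HIV-1 vpr copy, seeded at OD 0.01 in PMG+AL medium with 23 nL pinned compound. Grown 24 h at 30 degrees; viability read by BacTiter-Glo luminescence after 5 min.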
# Tb PYK inh: qHTS of Trypanosoma Brucei Inhibitors | pyruvate kinase (Trypanosoma brucei), Q57TT1 | TbPYK enzyme, Kinase-Glo Plus ATP luminescence, 45 min | Potency, µM (highest dose often 76.8 µM), without a hit: top-dose activity, negative = inhibition, usual class: inhibitors | 410,000 tested, 0.12% active; note: potency is the fitted concentration of half-maximal effect; nearly all actives have a fitted effect of over 50% in size
#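 Activity of T. brucei pyruvate kinase was followed by Kinase-Glo Plus luminescence after the enzyme reacted 45 min at room temperature with 130 uM ADP (final) and substrate. Test compounds were added before ADP at multiple concentrations.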
# FMDV antiviral: High Throughput Screening for Foot and Mouth Disease Virus Antivirals | FMDV antiviral cell-based qHTS | Potency, µM (top dose mostly 57.9 µM), inactives show top-dose activity change, negative = inhibition, usual class: inhibitors | 410,000 tested, 1.2% active | AID 1159524, 2015; calls by dose curve; tested in HEK293T cells; note: read-out not given here; potency is the fitted concentration of half-maximal effect; nearly all actives have a fitted effect of over 45% in size
# Sm TGR block: qHTS Assay for the Inhibitors of Schistosoma Mansoni Peroxiredoxins. purified TGR, DTNB reduction, TNB absorbance 405 nm. 360,000 tested, 3% active. Potency, µM (series often up to 114 µM), for the others: at the highest dose activity change, negative = inhibition, actives largely listed as inhibitors. Schistosoma mansoni thioredoxin glutathione reductase (TGR), Q962Y6; note: potency is the fitted concentration of half-maximal effect; nearly all actives have a fitted effect of over 60% in size
#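 First, TGR (20 nM dispensed) and NADPH were mixed with compound. Second, a 15 min room-temperature incubation followed. Third, further NADPH and then DTNB were added to start the reaction. Finally, TNB absorbance was monitored kinetically.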
# Giardia FBPA inh: qHTS Assay for Inhibitors of Fructose-1,6-bisphosphate Aldolase from Giardia Lamblia | purified Giardia FBPA | Potency, µM (series often up to 59.6 µM), for inactives: top-dose activity, negative = inhibition, usual class: inhibitors | 290,000 tested, 0.71% active; note: potency is the fitted concentration of half-maximal effect; nearly all actives have a fitted effect of over 55% in size
# Target sequence (A8B2U2 whole entry, looked up): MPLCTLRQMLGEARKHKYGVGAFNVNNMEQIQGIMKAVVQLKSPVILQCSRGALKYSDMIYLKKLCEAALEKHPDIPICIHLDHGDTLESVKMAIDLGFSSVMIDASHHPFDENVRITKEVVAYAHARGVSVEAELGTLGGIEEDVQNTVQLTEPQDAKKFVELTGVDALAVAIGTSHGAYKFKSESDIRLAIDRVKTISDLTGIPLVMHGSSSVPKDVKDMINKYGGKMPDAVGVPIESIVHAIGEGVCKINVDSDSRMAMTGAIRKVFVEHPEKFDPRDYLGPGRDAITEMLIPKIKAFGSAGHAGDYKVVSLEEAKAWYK
#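 Giardia FBPA (40 nM reagent) was preincubated 10 min at RT with compound (up to 57.5 uM final), then substrate plus GAPDH/TPI/NAD/arsenate coupling system with diaphorase/resazurin was added; resorufin fluorescence (525/598 nm) was read after 20 min.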
# * hit, by the source's call; ? = inconclusive; / = not tested or not shown; [ ] = remark or other dose. The list is not random: actives were taken first. Their share in the collection is about 7.7%. Unless noted, calls come from the whole dose curve; as a rule, active = well fitted curve in the direction sought with a large enough effect; inconclusive = small, poorly fitted or top-dose-only effect, or another doubt; inactive = no such curve, though single readings can be large; an effect the other way counts as inactive or inconclusive. % is set by controls: 0 for no effect and ±100 for the full control effect.
SMILES,HCMV antiviral,RE007 growth inh,Tb PYK inh,FMDV antiviral,Sm TGR block,Giardia FBPA inh
FC(F)Oc1ccc(COc2ccc3c(-c4ccccn4)noc3n2)cc1,12,/,/,/,/,/
CC(OC(=O)c1cccc(-n2cnnn2)c1)c1nc2ccccc2c(=O)[nH]1 (stereo not given),-65*,3%,-7%,?,-22%,/
Cc1cc(=S)cc(C)n1CCO,-3,-30%,3%,-7%,14µM*,?
CC(=O)c1ccc(NC(=O)c2ccc3c(c2)nnn3C2CCCC2)cc1,-4,/,0%,5%,8%,/
COc1cccc(-c2nccc(NCc3cnc(C)cn3)n2)c1,/,/,/,29%,/,1%
COc1ccc(N2CCC(CNC(=S)Nc3c(C)cc(C)cc3C)C2)cc1 (stereo not given),-70*,18%,-11%,0%,7%,-10%
Cc1ncc(CN2CCC(C(=O)Nc3ccc(-n4cccn4)cc3)CC2)s1,8,-2%,3%,-13%,-17%,3%
CCOC(=O)c1c(C)n(C(=O)c2ccco2)c(=O)n1C(=O)c1ccco1,25,1%,1%,23%,35µM*,-11%
Cc1ccc(C2=NCCn3nc4cc([N+](=O)[O-])ccc4c32)cc1,1,-3%,-12%,35%,40µM*,/
COC(=O)c1cc2sccc2n1Cc1nc(-c2ccc(OC)cc2)oc1C,-61*,-25%,-22%,/,-13%,-4%
COc1cc(/C=C2\C(=O)ON=C2c2ccccc2)cc(Br)c1O,16,-23%,1%,10µM*,1.6µM*,-20%
CCOc1ccccc1CNS(=O)(=O)c1ccc(-c2cnc(C3CC3)o2)cc1,-69*,5%,0%,?,7%,/
COC(=O)c1cc(C)nc(Nc2nc(C(N)Cc3ccc(F)cc3)cs2)n1 (stereo not given),17,-3%,-5%,-25%,/,/
Cc1oc(S(=O)(=O)N2CCCCC2)cc1NC(=O)Nc1ccccc1,17,-11%,3%,6%,10µM*,0%
C=CCC(C)(O)C#Cc1ccccc1 (stereo not given),/,/,/,/,/,3%
C[C@]12CCC3C(CCC4=CC(=O)CC[C@@H]43)C1CCC2O (stereo not given in full),/,/,14%,/,/,/
COCC(=O)Nc1cc(C(=O)N2CCCCC2c2nccs2)c2c(c1)nc(-c1ccncc1)n2C (stereo not given),/,/,/,-9%,/,/
CCOC(=O)/C=C/[C@H](C)NC(=O)C(F)(F)F,-15,/,/,/,/,/
CC1CCN(CCCNC(=O)c2cc3c(Cl)nc4ccccc4c3s2)CC1,-91*,1%,-4%,-23%,0%,0%
Clc1ccc(-c2nnc(CSc3nnc(-c4cccs4)n3Cc3ccccc3)o2)cc1,-88*,8%,-13%,?,-6%,-3%
COc1ccc(-c2sc3ccc(N4CCOCC4)cc3c2C#CCO)cc1,-87*,0%,-3%,16µM*,/,/
COc1cc(C2C(C(=O)c3cc4ccccc4o3)=C(O)C(=O)N2CCN2CCOCC2)ccc1OCCC(C)C (stereo not given),69,-25%,-3%,-4%,-19%,-5%
COc1ccc2cc(C(=O)N/N=C/c3sc4ccccc4c3O)ccc2c1,-98*,-1%,-15%,?,3%,?
c1ccc(CCn2c3ccccc3c3nnc(SCc4ccc5nonc5c4)nc32)cc1,-81*,5%,2%,?,-7%,2%
Cc1ccccc1Oc1nc2ccccn2c(=O)c1/C=C(\C#N)C(=O)Nc1c(C)n(C)n(-c2ccccc2)c1=O,38,-16%,-6%,22µM*,1%,1%
SMILES,HCMV antiviral,RE007 growth inh,Tb PYK inh,FMDV antiviral,Sm TGR block,Giardia FBPA inh
O=C(c1cccc(Cl)c1)N1c2nc(-c3ccco3)nn2C2(CCCCC2)[C@@H]2CCCC[C@@H]21,-28,/,-4%,-7%,-25%,/
Cc1nc(-c2ccc(S(=O)(=O)N(Cc3ccccc3)C(C)C)cc2)co1,-12,/,1%,-19%,2%,/
NS(=O)(=O)c1ccc(CCNC(=O)Cn2c(=O)c3cccn3c3ccc(F)cc32)cc1,39,/,7%,-6%,4%,/
CC(=O)c1cccc(NC(=O)CSc2nnc(C(C)N(C)C)n2Cc2ccccc2)c1 (stereo not given),5,-3%,-10%,4%,25µM*,-1%
O=C(OCC(=O)N1CCC(c2ccccc2)=N1)c1ccc([N+](=O)[O-])s1,-14,16µM*,2%,-7%,?,/
O=C(C1CCN(C2CC(=O)N(c3cccc(Cl)c3)C2=O)CC1)N1CCCCCC1 (stereo not given),14,7.1µM*,-21%,-26%,14µM*,-1%
c1ccc(Nc2nc(NCc3ccco3)c3ccccc3n2)cc1,-66*,13%,0%,14µM*,-1%,-12%
CN(C)S(=O)(=O)c1ccc(C(=O)NCCOc2ccccc2)cc1,147,-23%,1%,19%,-1%,4%
Cn1c(=O)c2nc(SCC(=O)Nc3cc(Cl)ccc3Cl)n(C)c2n(C)c1=O,3,/,-6%,-13%,-11%,/
CN1CCN(C(=O)C2=C[C@H](c3ccc(Br)cc3)C[C@H](OCCCCO)O2)CC1,4,8%,-5%,-14%,22µM*,0%
CCCS(=O)(=O)NCc1c(C)ncc2c1CCN(C(=O)c1cccc(C(F)(F)F)c1)C2,/,/,/,-16%,/,/
CC12CN3CC(C)(CN(C1)C3c1c[nH]c3ccccc13)C2=O (stereo not given),36,-3%,-5%,-12%,/,0%
OC(c1ccccc1)(c1ccccc1)C1CCN(CCCOc2cccc(C(F)(F)F)c2)CC1,-66*,/,/,/,/,/
Cc1cccc(-n2ncc3c2CCCC3NC(=O)CCN2CCCCO2)c1C (stereo not given),-24,-5%,10%,-2%,-5%,5%
CC(=O)Nc1ccc(-c2ccc3nnc(C)n3n2)cc1,59,-6%,-6%,4%,0%,-3%
Cc1cc2cc(C(c3nnnn3Cc3ccco3)N3CCc4ccccc4C3)c(=O)[nH]c2cc1C (stereo not given),4,-4%,?,-22%,3.5µM*,?
Cc1nc(NC(=O)CN2CCOCC2)sc1C(=O)N(C)C,6,3%,-6%,-7%,1%,?
